From PubChem BioAssay (EPA / NIEHS)
Results filed as inconclusive are left out. Calls of active or inactive are those of the source. The calls were made as follows, unless noted: active = hit-call score of the fitted dose curve at least 0.9, where 1 is the maximum; inconclusive = response in the unintended direction; inactive = score below 0.9.

Experiments:
[1] = ATG_GAL4_TRANS: Attagene TRANS-FACTORIAL HepG2 Assay for GAL4 (Internal Marker) (AID 2282976); settings: HepG2 Attagene TRANS GAL4 internal marker reporter
In short: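 Background-control readout: GAL4-UAS reporter transcript in transiently transfected HepG2 cells after 24 h compound exposure. Measured by RT-PCR, 6-FAM primer extension, HpaI digest and capillary electrophoresis; gain-of-signal fit versus DMSO.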

[2] = target: human Thyroid Receptor alpha (THRa1), THRA (gene 7067) (UniProt P10827); test: ATG_THRa1_TRANS: Attagene TRANS-FACTORIAL HepG2 Assay for human Thyroid Receptor alpha (THRa1) (AID 2283014)
In short: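 HepG2 cells transiently transfected with chimeric NR-Gal4 and GAL4-UAS reporter units, dosed 24 h. Reporter mRNA quantified by RT-PCR, fluorescent labeling, HpaI digestion and capillary electrophoresis; gain-of-signal fit versus DMSO.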

[3] = ATG_XTT_Cytotoxicity: Cytotoxicity Assessment in the Attagene TRANS-FACTORIAL HepG2 Assay (AID 2283584)
In short: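 HepG2 cells transiently transfected with GAL4-UAS multiple reporter units, dosed 24 h; cytotoxicity read by XTT as loss of signal versus DMSO baseline.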

[4] = target: Bile acid receptor (Homo sapiens) (UniProt Q96RI1); test: ATG_IR1_CIS: Attagene CIS-FACTORIAL HepG2 Assay for human Nuclear Receptor Subfamily 1 Group H Member 4 (NR1H4), IR1 submotif (AID 2282946; active = hit-call score of the fitted dose curve at least 0.9, where 1 is the maximum; inactive = score below 0.9); settings: IR1 reporter transcription, actives raise or lower the signal
In short: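 Fluorescence of capillary-separated, HpaI-digested RT-PCR reporter products gave IR1-element mRNA induction in HepG2 cells 24 h after dosing. Endogenous transcription factors drove the cis-regulated reporters; activity was fitted bidirectionally against DMSO.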

[5] = target: Bile acid receptor (Homo sapiens) (UniProt Q96RI1); test: ATG_FXR_TRANS: Attagene TRANS-FACTORIAL HepG2 Assay for Farnesoid X Receptor (FXR) (AID 2282979); settings: HepG2 Attagene TRANS FXR-GAL4 reporter transcription;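 also: hits raise reporter mRNA above DMSO so AC50 marks FXR activation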
In short: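 HepG2 cells were transiently transfected with GAL4-UAS reporters driven by chimeric NR-Gal4 proteins and dosed for 24 h. Reporter mRNA was quantified by RT-PCR, fluorescent labelling, HpaI digestion and capillary electrophoresis, with gain of signal scored versus DMSO.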

[6] = target: Oxysterols receptor LXR-alpha (Homo sapiens) (UniProt Q13133); test: ATG_LXRa_TRANS: Attagene TRANS-FACTORIAL HepG2 Assay for human Liver X Receptor alpha (LXRa) (AID 2282980); settings: HepG2 Attagene TRANS reporter, LXRa transactivation
In short: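 HepG2 cells transiently transfected with GAL4-UAS reporter units for chimeric NR-Gal4 proteins, exposed to chemicals for 24 h. Reporter mRNA quantified by RT-PCR and capillary electrophoresis; gain of signal fitted relative to DMSO.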

[7] = target: Oxysterols receptor LXR-beta (Homo sapiens) (UniProt P55055); test: ATG_LXRb_TRANS: Attagene TRANS-FACTORIAL HepG2 Assay for human Liver X Receptor beta (LXRb) (AID 2282981); settings: HepG2 Attagene TRANS GAL4-LXRb reporter, mRNA
In short: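 Readout: fluorescent reporter mRNA fragments resolved by capillary electrophoresis after RT-PCR. System: transiently transfected human HepG2, exogenous LXRb-Gal4 chimera driving GAL4-UAS reporter, 24 h dosing. Activity fitted upward against DMSO baseline.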

[8] = target: human Peroxisome Proliferator-activated Receptor delta (PPARd), PPARD (gene 5467) (UniProt Q03181); test: ATG_PPARd_TRANS: Attagene TRANS-FACTORIAL HepG2 Assay for human Peroxisome Proliferator-activated Receptor delta (PPARd) (AID 2283002)
In short: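 Fluorescence from capillary electrophoresis of labelled RT-PCR reporter fragments gives the signal; DMSO sets baseline. Cells: HepG2 transiently carrying GAL4-UAS reporter units plus chimeric nuclear receptor-Gal4 proteins, exposed to chemicals for 24 h.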

[9] = target: Peroxisome proliferator-activated receptor gamma (Homo sapiens) (UniProt P37231); test: ATG_PPARg_TRANS: Attagene TRANS-FACTORIAL HepG2 Assay for human Peroxisome Proliferator-activated Receptor-gamma (PPARg) (AID 2283007)
In short: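 Transient transfection of HepG2 with GAL4-UAS-driven reporter units; chemical dosing 24 h; total RNA → oligo(dT) RT → PCR with reporter primers → 6-FAM primer extension → HpaI digest 2 h 37 C → capillary electrophoresis. Positive direction vs DMSO.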

[10] = target: Nuclear receptor subfamily 1 group I member 2 (Homo sapiens) (UniProt O75469); test: ATG_PXR_TRANS: Attagene TRANS-FACTORIAL HepG2 Assay for human Pregnane X Receptor (PXR) (AID 2283008)
In short: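 HepG2 transfected (FuGene 6) with GAL4-UAS reporter units + PXR-Gal4 chimera; dosed 24 h. Total RNA → oligo(dT) RT → PCR → 6-FAM primer extension → HpaI cut → CE. Gain-of-signal vs DMSO.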

[11] = TOX21_p53_BLA_p3_viability: Viability Assessment in the Tox21 HCT-116 p53 Agonism Beta-lactamase Assay, Phase 3 (AID 2283593);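 also: cells exposed to compound for 16 h before reading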
In short: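 HCT116 cells, 4000/well, dosed 5 h after plating by pin transfer (217-fold dilution from DMSO stock) and incubated 16 h at 37C, 5% CO2. Viability read as ATP luminescence with CellTiter-Glo after 30 min at room temperature.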

[12] = TOX21_p53_BLA_p4_viability: Viability Assessment in the Tox21 HCT-116 p53 Agonism Beta-lactamase Assay, Phase 4 (AID 2283597);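 also: hits lower the luminescence signal meaning cytotoxicity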
In short: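 4000 HCT116 cells per well; 5 h attachment; compounds from DMSO, 217-fold dilution; 16 h at 37C. Then CCF4-AM, 2 h RT, followed by CellTiter-Glo, 30 min RT, luminescence. Decrease = cytotoxicity.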

[13] = CCTE_Harrill_HTTr_Viability_MCF7: CCTE's 6-hour Cell Viability Assessment for the High-Throughput Transcriptomics (HTTr) Platform, in MCF-7 cells cultured in DMEM + 10% fetal bovine serum, Harrill Lab (AID 2284010; active = hit-call score of the fitted dose curve at least 0.9, where 1 is the maximum; inactive = score below 0.9)
In short: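 Eight-point concentration series, six-hour exposure. Propidium iodide exclusion imaged to assess membrane integrity as a cytotoxicity readout; bidirectional fitting was done with DMSO as negative control and activity baseline.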

[14] = CCTE_Harrill_HTTr_Apoptosis_MCF7: CCTE's 6-hour Apoptosis Assessment for the High-Throughput Transcriptomics (HTTr) Platform, in MCF-7 cells cultured in DMEM + 10% fetal bovine serum, Harrill Lab (AID 2284011; active = hit-call score of the fitted dose curve at least 0.9, where 1 is the maximum; inactive = score below 0.9)
In short: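 MCF-7 cells in DMEM + 10% FBS exposed 6 h to chemicals over an eight-point dilution series. Caspase-3/7 activation imaged by high-content CellEvent Green staining; fitted bidirectionally versus DMSO.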

[15] = ATG_M_19_TRANS: Attagene TRANS-FACTORIAL HepG2 Assay for M19 Transcription Factor (Internal Marker) (AID 2282974); settings: HepG2 Attagene TRANS-FACTORIAL M19 internal marker reporter
In short: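 Fluorescence of 6-FAM-labelled reporter cDNA fragments, separated by capillary electrophoresis, served as the readout. These derived from HepG2 cells carrying transfected GAL4-UAS reporter units after 24 h dosing, with DMSO as negative control.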

[16] = target: human RAR-related Orphan Receptor gamma (RORg), RORC (gene 6097) (UniProt P51449); test: ATG_RORg_TRANS: Attagene TRANS-FACTORIAL HepG2 Assay for human RAR-related Orphan Receptor gamma (RORg) (AID 2283011)
In short: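 HepG2 cells transiently transfected with GAL4-UAS reporter units and chimeric RORg-Gal4 construct; after 24 h chemical exposure, reporter mRNA measured by RT-PCR with fluorescent capillary electrophoresis, gain of signal fitted against DMSO.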

[17] = target: human Vitamin D Receptor (VDR), VDR (gene 7421) (UniProt P11473); test: ATG_VDR_TRANS: Attagene TRANS-FACTORIAL HepG2 Assay for human Vitamin D Receptor (VDR) (AID 2283022)
In short: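 HepG2 cells were transiently transfected with GAL4-UAS reporter units and a chimeric VDR-Gal4 construct, then dosed for 24 hours. Reporter mRNA was quantified by RT-PCR, fluorescent labeling, HpaI digestion and capillary electrophoresis; gain of signal analysed vs DMSO.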

[18] = target: Glucocorticoid receptor (Homo sapiens) (UniProt P04150); test: ATG_GR_TRANS: Attagene TRANS-FACTORIAL HepG2 Assay for human Glucocorticoid Receptor (GR) (AID 2282978); settings: HepG2 Attagene TRANS GR reporter, mRNA transcription;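 also: activators score as hits since higher reporter transcript over DMSO is fitted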
In short: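 Fluorescent capillary-electrophoresis quantitation of reporter mRNA is the readout, taken 24 h after dosing human HepG2 cells carrying transiently transfected GAL4-UAS reporter units activated by chimeric NR-GAL4 fusions; activity scored as induction over DMSO.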

[19] = ACEA_ER_AUC_viability: ACEA Biosciences xCELLigence Real-Time Cell Analysis on Estrogen Receptor Agonism for Viability (AID 2283782);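 also: hit means loss of impedance signal meaning reduced cell growth or viability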
In short: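 Read-out: real-time electrical impedance (RT-CES) area under curve, loss of signal taken as reduced viability, normalized to DMSO baseline. T-47D cells, charcoal-stripped serum medium, compounds up to 100 uM final, continuous exposure, 80 h.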

[20] = target: human RAR-related Orphan Receptor beta (RORb), RORB (gene 6096) (UniProt Q92753); test: ATG_RORb_TRANS: Attagene TRANS-FACTORIAL HepG2 Assay for human RAR-related Orphan Receptor beta (RORb) (AID 2283010)
In short: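 Multiplexed transcription-factor reporter assay: HepG2 cells transiently carrying NR-Gal4/GAL4-UAS constructs, 24 h treatment, mRNA quantified by RT-PCR plus capillary electrophoresis fluorescence; activity scored as induction over DMSO.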

Measured: AC50

Chain of Oxysterols receptor LXR-alpha (Homo sapiens) (Q13133 whole entry, looked up, the tested form may be a part): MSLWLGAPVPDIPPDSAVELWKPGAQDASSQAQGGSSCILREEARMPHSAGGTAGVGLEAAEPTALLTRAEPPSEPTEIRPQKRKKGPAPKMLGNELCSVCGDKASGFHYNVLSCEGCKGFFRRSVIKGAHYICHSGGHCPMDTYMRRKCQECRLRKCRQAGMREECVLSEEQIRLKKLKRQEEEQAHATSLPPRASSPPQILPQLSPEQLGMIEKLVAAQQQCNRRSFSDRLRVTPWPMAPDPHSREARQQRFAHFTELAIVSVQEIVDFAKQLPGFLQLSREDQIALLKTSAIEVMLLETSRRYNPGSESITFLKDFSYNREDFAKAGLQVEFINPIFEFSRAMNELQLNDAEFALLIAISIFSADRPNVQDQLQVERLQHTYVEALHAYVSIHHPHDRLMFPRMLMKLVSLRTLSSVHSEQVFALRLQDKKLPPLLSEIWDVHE
Chain of human Thyroid Receptor alpha (THRa1), THRA (gene 7067) (P10827 whole entry, looked up, the tested form may be a part): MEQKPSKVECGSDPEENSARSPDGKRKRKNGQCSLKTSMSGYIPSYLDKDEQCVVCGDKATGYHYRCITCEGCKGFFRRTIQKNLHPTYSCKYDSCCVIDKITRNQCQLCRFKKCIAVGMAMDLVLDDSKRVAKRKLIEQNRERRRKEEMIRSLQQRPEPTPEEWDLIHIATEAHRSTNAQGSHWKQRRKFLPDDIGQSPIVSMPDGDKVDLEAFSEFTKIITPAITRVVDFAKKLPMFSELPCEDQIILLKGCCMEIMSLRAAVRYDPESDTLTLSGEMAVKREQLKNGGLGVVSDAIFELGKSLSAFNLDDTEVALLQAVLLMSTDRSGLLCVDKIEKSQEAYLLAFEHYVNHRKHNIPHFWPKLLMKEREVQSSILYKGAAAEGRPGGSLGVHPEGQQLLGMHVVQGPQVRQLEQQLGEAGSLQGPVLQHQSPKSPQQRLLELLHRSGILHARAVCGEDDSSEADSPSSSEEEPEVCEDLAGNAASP
Chain of Nuclear receptor subfamily 1 group I member 2 (Homo sapiens) (O75469 whole entry, looked up, the tested form may be a part): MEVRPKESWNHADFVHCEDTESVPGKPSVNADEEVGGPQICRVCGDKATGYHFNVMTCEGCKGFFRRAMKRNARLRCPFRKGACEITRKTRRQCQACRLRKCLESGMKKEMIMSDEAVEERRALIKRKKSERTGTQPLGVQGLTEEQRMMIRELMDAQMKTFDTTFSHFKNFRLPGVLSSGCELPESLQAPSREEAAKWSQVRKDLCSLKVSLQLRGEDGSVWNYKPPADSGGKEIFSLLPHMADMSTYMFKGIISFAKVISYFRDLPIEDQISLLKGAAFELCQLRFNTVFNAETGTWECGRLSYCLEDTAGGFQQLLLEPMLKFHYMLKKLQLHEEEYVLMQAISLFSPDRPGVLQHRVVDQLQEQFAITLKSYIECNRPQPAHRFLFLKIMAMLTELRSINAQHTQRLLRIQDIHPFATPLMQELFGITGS
Chain of human Vitamin D Receptor (VDR), VDR (gene 7421) (P11473 whole entry, looked up, the tested form may be a part): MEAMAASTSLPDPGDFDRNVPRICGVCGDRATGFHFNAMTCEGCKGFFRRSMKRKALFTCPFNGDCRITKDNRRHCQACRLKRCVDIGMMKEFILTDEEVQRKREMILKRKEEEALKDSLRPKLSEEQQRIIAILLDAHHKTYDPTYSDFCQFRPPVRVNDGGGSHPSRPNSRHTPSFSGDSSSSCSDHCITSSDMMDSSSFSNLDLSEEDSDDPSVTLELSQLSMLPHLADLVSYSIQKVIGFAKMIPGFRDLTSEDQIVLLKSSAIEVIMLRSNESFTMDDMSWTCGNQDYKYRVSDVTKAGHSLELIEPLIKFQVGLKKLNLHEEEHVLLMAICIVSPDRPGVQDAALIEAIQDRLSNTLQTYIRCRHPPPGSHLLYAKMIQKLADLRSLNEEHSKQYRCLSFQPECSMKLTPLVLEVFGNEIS
Chain of human RAR-related Orphan Receptor beta (RORb), RORB (gene 6096) (Q92753 whole entry, looked up, the tested form may be a part): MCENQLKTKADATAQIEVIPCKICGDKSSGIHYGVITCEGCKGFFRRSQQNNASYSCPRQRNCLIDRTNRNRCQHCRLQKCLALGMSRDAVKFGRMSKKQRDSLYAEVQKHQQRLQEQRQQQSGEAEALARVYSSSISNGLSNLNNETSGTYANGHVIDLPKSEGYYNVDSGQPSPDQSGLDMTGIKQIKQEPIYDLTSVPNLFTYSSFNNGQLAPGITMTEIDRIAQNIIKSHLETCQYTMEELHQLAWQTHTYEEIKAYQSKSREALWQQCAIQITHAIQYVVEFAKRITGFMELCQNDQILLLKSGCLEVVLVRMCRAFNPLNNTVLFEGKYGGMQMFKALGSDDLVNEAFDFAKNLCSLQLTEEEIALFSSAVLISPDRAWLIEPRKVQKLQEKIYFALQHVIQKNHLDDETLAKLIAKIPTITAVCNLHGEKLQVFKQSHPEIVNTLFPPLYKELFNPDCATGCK
Chain of Glucocorticoid receptor (Homo sapiens) (P04150 whole entry, looked up, the tested form may be a part): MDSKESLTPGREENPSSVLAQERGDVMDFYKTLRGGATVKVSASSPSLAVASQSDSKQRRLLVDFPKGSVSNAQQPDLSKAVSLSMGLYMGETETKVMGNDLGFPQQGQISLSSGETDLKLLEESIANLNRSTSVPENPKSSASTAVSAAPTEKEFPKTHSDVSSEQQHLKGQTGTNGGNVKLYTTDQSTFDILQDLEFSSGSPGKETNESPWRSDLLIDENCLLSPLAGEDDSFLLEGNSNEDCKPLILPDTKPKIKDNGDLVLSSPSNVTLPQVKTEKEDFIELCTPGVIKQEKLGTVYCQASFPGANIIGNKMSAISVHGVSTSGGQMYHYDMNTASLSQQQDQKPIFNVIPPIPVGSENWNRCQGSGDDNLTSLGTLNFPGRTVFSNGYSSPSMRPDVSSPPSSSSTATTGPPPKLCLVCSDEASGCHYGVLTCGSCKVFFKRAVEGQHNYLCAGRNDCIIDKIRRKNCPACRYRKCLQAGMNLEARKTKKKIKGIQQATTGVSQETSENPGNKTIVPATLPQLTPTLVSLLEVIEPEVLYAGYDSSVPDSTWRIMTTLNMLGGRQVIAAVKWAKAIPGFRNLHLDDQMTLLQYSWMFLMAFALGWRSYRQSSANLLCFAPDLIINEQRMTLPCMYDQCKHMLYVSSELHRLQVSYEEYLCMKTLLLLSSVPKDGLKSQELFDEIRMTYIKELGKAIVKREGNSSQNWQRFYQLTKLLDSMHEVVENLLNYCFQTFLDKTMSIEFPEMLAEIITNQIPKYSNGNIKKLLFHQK
Chain of human RAR-related Orphan Receptor gamma (RORg), RORC (gene 6097) (P51449 whole entry, looked up, the tested form may be a part): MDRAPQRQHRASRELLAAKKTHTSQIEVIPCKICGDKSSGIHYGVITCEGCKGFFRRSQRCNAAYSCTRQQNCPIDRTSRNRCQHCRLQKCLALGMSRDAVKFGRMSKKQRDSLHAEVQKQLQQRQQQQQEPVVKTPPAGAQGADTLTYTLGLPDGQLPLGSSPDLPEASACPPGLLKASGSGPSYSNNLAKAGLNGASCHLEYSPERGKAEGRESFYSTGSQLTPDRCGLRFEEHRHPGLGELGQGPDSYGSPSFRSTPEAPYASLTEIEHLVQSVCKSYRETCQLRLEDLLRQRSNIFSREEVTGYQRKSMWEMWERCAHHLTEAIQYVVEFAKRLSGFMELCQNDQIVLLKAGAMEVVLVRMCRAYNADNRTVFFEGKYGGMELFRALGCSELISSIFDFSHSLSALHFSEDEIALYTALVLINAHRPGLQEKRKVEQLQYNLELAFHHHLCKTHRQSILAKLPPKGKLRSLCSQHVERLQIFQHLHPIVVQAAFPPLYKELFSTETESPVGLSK
Chain of Peroxisome proliferator-activated receptor gamma (Homo sapiens) (P37231 whole entry, looked up, the tested form may be a part): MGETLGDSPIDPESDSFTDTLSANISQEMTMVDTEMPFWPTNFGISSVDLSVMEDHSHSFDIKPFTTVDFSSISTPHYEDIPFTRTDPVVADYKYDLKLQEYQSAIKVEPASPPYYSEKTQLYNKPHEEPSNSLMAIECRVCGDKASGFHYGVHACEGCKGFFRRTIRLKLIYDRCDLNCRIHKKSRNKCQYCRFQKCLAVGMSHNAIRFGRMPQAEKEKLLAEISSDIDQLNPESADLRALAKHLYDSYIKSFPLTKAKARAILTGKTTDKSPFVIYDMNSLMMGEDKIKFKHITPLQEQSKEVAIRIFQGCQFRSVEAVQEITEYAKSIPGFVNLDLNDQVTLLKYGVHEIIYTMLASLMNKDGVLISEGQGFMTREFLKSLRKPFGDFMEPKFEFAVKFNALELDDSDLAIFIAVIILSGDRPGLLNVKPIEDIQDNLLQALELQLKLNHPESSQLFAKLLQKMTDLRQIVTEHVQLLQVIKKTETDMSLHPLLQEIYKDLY
Chain of Oxysterols receptor LXR-beta (Homo sapiens) (P55055 whole entry, looked up, the tested form may be a part): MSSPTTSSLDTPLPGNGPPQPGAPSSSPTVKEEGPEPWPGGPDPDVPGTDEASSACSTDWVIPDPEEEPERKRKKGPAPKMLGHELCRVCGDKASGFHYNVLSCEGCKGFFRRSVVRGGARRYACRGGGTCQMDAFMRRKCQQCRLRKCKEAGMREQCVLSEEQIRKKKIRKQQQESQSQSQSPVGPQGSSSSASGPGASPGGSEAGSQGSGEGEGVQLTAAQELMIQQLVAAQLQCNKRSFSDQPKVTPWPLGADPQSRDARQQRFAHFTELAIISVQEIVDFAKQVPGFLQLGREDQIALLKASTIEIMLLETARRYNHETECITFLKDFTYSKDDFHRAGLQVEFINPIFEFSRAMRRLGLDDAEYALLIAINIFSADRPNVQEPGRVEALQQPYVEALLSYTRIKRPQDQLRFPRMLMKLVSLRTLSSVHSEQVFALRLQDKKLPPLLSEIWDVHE
Chain of human Peroxisome Proliferator-activated Receptor delta (PPARd), PPARD (gene 5467) (Q03181 whole entry, looked up, the tested form may be a part): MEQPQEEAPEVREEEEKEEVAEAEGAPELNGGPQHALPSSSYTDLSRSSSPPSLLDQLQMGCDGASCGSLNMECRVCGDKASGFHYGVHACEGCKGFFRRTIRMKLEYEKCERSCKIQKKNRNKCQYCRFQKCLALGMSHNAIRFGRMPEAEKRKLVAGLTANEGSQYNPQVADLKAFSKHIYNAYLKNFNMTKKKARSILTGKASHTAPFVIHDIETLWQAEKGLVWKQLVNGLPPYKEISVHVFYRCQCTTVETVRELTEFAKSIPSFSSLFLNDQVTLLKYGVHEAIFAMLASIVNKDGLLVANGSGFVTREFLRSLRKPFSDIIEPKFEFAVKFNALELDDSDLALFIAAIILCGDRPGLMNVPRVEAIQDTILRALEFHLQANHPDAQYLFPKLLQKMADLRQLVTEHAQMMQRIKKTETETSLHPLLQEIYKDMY

C1=CCC=C1
inactive: [1] | [2] | [3]

Oc1ccc(Cl)cc1C1CCCC1
active: [4] 57.8 µM | [5] 18.5 µM | [9] 33.4 µM | [10] 9.24 µM | [12] 66.6 µM
inactive: [6] | [7] | [8] | [2] | [11] | [13] | [14]

C=CN1CCCCCC1=O
inactive: [15] | [1] | [6] | [8] | [10] | [16] | [17] | [3] | [11]

CCCCCCC1CCCC(=O)O1 (stereo not drawn)
active: [8] 52.6 µM
inactive: [1] | [18] | [6] | [10] | [17] | [3] | [11] | [12] | [19]

CCCCCCCC#N
inactive: [15] | [18] | [6] | [7] | [10] | [2] | [3] | [19]

CN(C)c1ccc(C(c2ccccc2)c2ccc(N(C)C)cc2)cc1
active: [10] 2.06 µM | [19] 75.8 µM
inactive: [15] | [1] | [7] | [2] | [11] | [12]

CC[N+](CC)(CC(=O)Nc1c(C)cccc1C)Cc1ccccc1
inactive: [15] | [6] | [9] | [10] | [20] | [19]

COC(=O)/C=C\C(=O)OC
inactive: [18] | [6] | [8] | [10] | [2] | [17] | [11]
active: [19] 76.9 µM

COC(OC)C(C)c1ccccc1 (stereo not drawn)
inactive: [1] | [8] | [10] | [16] | [2] | [17] | [3] | [12]
active: [19] 20.7 µM

c1cc(N(CC2CO2)CC2CO2)ccc1Cc1ccc(N(CC2CO2)CC2CO2)cc1 (stereo not drawn)
active: [4] 27.6 µM
inactive: [15] | [18] | [5] | [6] | [8] | [9] | [17] | [11] | [12]

CCOC(=O)c1ccccc1
active: [18] 27.9 µM | [19] 50 µM
inactive: [15] | [6] | [7] | [8] | [9] | [20] | [16] | [11] | [12]

O=C(CC(C(=O)OC1CCCCC1)S(=O)(=O)O)OC1CCCCC1 (stereo not drawn)
active: [9] 47.7 µM
inactive: [4] | [15] | [5] | [6] | [10] | [16] | [2] | [11]

Oc1ccc(Oc2ccccc2)cc1
active: [9] 28 µM
inactive: [4] | [5] | [6] | [8] | [2] | [17] | [12]

O=[N+]([O-])c1ccccc1C(F)(F)F
inactive: [15] | [9] | [10] | [20] | [16] | [17] | [11]
